Screens: PubChem BioAssay, several laboratories
Yp Topo-I inh: blocks Yersinia pestis topoisomerase I activity | activity, % at 10 µM | actives 0.064% (n = 360,000) | AID 504884 | Y. pestis Topo-I cleavage product accumulation, plate reader; in the data active means activity above about 50%, passing the limit was not always enough
FBA Mtb inh: inhibitors of M. tuberculosis fructose-bisphosphate aldolase | purified M. tuberculosis FBA, fluorescence read-out | P9WQA3 | actives 2.3% (n = 360,000) | inhibition, % at 1 µM; in the data active means inhibition above about 27%;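 further: 0% = vehicle and 100% = reference inhibitor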
Target sequence (P9WQA3 whole entry, looked up): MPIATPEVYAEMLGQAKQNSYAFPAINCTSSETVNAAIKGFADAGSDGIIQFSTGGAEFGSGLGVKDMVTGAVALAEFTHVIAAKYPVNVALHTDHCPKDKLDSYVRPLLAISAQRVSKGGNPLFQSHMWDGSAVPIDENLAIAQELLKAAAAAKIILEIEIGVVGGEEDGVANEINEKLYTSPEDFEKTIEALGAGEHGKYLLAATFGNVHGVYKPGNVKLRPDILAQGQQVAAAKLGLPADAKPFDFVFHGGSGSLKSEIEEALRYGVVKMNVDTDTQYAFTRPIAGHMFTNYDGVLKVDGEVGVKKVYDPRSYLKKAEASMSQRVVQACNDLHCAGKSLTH
Mtb hypoxia rep: reduces hypoxia-regulated biosensor signal in M. tuberculosis. M. tuberculosis hypoxia-regulated fluorescent reporter, fluorescence. fluorescence inhibition, % (concentration not given with the values). actives 0.1% (n = 300,000). AID 1159583; in the data active means fluorescence inhibition mostly above about 23%, no sharp cut-off; inactive means mostly below about 17%
PrPC TRFRET: inhibitors of human cell surface prion protein PrPC; actives 0.43% (n = 370,000); P04156; TR-FRET read-out; inhibition, % at 13.8 µM; AID 720596; in the data active means inhibition above about 24%; further: 0% = median of the test wells and 100% = reference compound wells
GDH-TPI inh: GDH-TPI coupled enzyme inhibition counter-screen; GDH-TPI coupled enzyme counterscreen, NADH absorbance; actives 1.2% (n = 360,000); inhibition, % at 4.8 µM; in the data active means inhibition above about 30%;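 further: 0% = DMSO wells and 100% = wells lacking the enzyme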
PrP 5UTR inh: inhibition of PrP 5' UTR reporter expression; cell-based PrP 5' UTR mRNA reporter, plate reader; inhibition, % (no concentration beside the values); actives 0.35% (n = 340,000); AID 488862; in the data active means inhibition above about 52%; further: 0 = median of the neutral control wells
PrP UTR cherry: prion 5' UTR mRNA inhibition, cherry-pick retest; cell-based prion protein 5' UTR reporter, plate reader; shares compounds with PrP 5UTR inh; inhibition, % at 2.5 µM; actives 48% (n = 1,100); in the data active means inhibition above about 54%
An asterisk follows results filed as active; x = no result shown. In the library only some 3.8% were active in any assay of this set; here they are far more common.

SMILES	Yp Topo-I inh	FBA Mtb inh	Mtb hypoxia rep	PrPC TRFRET	GDH-TPI inh	PrP 5UTR inh	PrP UTR cherry
N=C(N)SCP(=O)(c1ccccc1)c1ccccc1	6	3	-2	3	5	64*	3
Cc1ccc(NC(=O)O/N=C/c2c(C)nn(C(C)(C)C)c2C)cc1Cl	21	2	x	-6	0	88*	87*
Cc1ccc(-c2n[nH]c(=S)n2N=Cc2ccc(C)o2)cc1	x	x	6	x	x	x	x
Cc1ccc(N=C2NC(=O)/C(=C/c3cccnc3)S2)cc1C	-4	0	3	3	8	0	x
CC1CCC(CN2C(Nc3ccccc3)=NCC2C)CC1 (stereo unspecified)	x	x	5	x	x	x	x
CC(=O)Nc1ccc(S(=O)(=O)Nc2ccc(Cc3ccncc3)cc2)cc1	6	-1	0	4	-10	-28	x
COC(=O)CCn1nnc(-c2ccc(C(C)C)cc2)n1	-2	5	17	-11	-8	73*	70*
CC(C)(C)C(=O)Nc1cccc(-c2nnc(-c3cccc(NC(=O)C(C)(C)C)c3)o2)c1	-2	2	-2	0	-5	59*	-44
C[C@]12CC[C@H]3[C@@H](CCC4=CC(=O)CC[C@@]43C)[C@@H]1CC[C@@H]2C(=O)CO	1	-4	x	4	-2	76*	-16
Cc1ccc(S(=O)(=O)CC(=O)Nc2ccc(S(=O)(=O)Nc3ccccn3)cc2)cc1	2	6	3	-3	-3	80*	-20
COc1ccc(-c2nnc(-c3cc4ccccc4oc3=O)o2)cc1	4	1	12	-1	16	-27	x
COc1ccc(-c2c(C)c3ccc(OCC(C)=O)cc3oc2=O)cc1	x	x	-1	x	x	-39	x
COc1ccc(C(CC(=O)O)NC(=O)c2cccs2)cc1 (stereo unspecified)	5	0	5	2	10	-7	x
CCOC(=O)c1c(N=Cc2ccc(C)cc2O)sc2c1CCN(C)C2	x	x	-9	x	x	x	x
COc1cc(C=NNC(=O)c2cc(-c3cccc(OC(C)C)c3)nc3ccccc23)ccc1O	x	x	-1	x	x	x	x
CC[C@@]12C(=O)N(c3ccc(C)cc3)C(=O)N1C(c1ccc(OC)cc1)C1C(=O)N(C(C)(C)C)C(=O)C12 (stereo partly specified)	x	x	-3	x	x	x	x
COc1cc2c(c(OC)c1OC)-c1ccc(O)cc1C(NC(C)=O)CC2 (stereo unspecified)	0	6	-1	1	12	73*	87*
Cc1ccc(C)c(-c2csc(NN=Cc3ccco3)n2)c1	x	x	2	x	x	x	x
CCOc1cc(C(=O)NN=Cc2cn(CC)nc2C)cc(OCC)c1OCC	x	x	-5	x	x	x	x
CCN(C[C@H]1N[C@@](C)(C(=O)OC)[C@H]2C(=O)N(C)C(=O)[C@@H]12)C(=O)c1ccc(C(C)(C)C)cc1	-7	2	-2	-3	-11	58*	-12
COc1ccc(C=NNC(=O)c2cccnc2)cc1	x	x	2	x	x	x	x
CCN(CC)S(=O)(=O)c1ccc(C(=O)O)cc1	-5	-1	5	-3	-1	80*	8
COc1ccc(-n2c(Cc3cc(=O)[nH]c(=O)[nH]3)nnc2SCC(=O)Nc2ccccc2)cc1	-7	5	x	-7	7	57*	9
COc1ccccc1C1CC(=O)Oc2cc(OC)c(OC)c(OC)c21 (stereo unspecified)	-5	0	0	1	7	92*	-12
C=C(C)C1CCC2(C(=O)O)CC[C@]3(C)C(CCC4[C@@]5(C)CCC(=O)C(C)(C)C5CC[C@]43C)C12 (stereo partly specified)	x	x	-2	x	x	x	x
SMILES	Yp Topo-I inh	FBA Mtb inh	Mtb hypoxia rep	PrPC TRFRET	GDH-TPI inh	PrP 5UTR inh	PrP UTR cherry
CC(C)OC(=O)c1sc2nc(-c3ccccc3)ccc2c1N	7	9	4	-6	19	54*	20
Cc1ccc(N2C(=O)c3cccc4c(N)ccc(c34)C2=O)c2cccnc12	2	-2	-1	-4	7	74*	86*
Fc1ccc(C=NNc2cc(N3CCOCC3)ncn2)cc1	x	x	-8	x	x	x	x
O=C(NCCN1CCOCC1)c1ccc2c(c1)N(Cc1ccccc1)C(=O)CS2	-11	-7	-1	-4	-8	-16	x
COc1ccc(C(=O)NN(C)c2nc(C(F)(F)F)nc3ccccc23)cc1	-4	-3	8	8	5	71*	90*
CCn1cc(C=NNC(=O)c2cc3c(ccc4ccccc43)o2)c2ccccc21	x	x	12	x	x	x	x
CN1CCc2c(sc3nc(SCC(N)=O)n(-c4ccccc4)c(=O)c23)C1	-5	4	x	7	16	-14	x
CC(C)OCCCNC(=O)Cc1ccc(Br)cc1	3	0	3	3	5	83*	1
CC(=O)Nc1ccc(SCC(=O)c2cc(C)n(-c3ccccc3F)c2C)cc1	21	-2	-2	4	2	68*	21
CNC(=S)NN=Cc1c(C)cccc1Cl	x	x	12	x	x	x	x
Cc1nn(-c2nc3ccccc3[nH]2)c(=O)c2ccccc12	-16	6	1	2	-4	93*	95*
Cc1cc(C)c(S(=O)(=O)N2CCN(C(=O)CCOc3ccccc3C)CC2)c(C)c1	18	-2	2	-2	1	88*	1
Cc1nnc(NN=Cc2c[nH]c3ccccc23)[nH]c1=O	x	x	-3	x	x	x	x
CN1CC2C(c3ccc(Cl)nc3)C3(c4ccc(C#N)cc4)CC2(C3)C1c1ccccc1 (stereo unspecified)	x	x	8	x	x	x	x
Cc1ccc(C(=O)c2cc([N+](=O)[O-])ccc2N2CCCCC2)cc1	15	-6	0	2	14	56*	86*
Cc1c(C(=O)O)cccc1-c1ccc(C=Nn2cnnc2)o1	x	x	6	x	x	x	x
C[C@]12CCC3C(CCC4=CC(O)CC[C@@]43/C=N/O)C1(O)CCC2C1=CC(=O)OC1 (stereo partly specified)	1	1	x	2	2	80*	70*
